Screens: PubChem, National Center for Advancing Translational Sciences (NCATS)
LmPK inh: qHTS Assay for Inhibitors of Leishmania Mexicana Pyruvate Kinase (LmPK). Q27686. purified LmPK, Kinase-Glo ATP luminescence, 1 h. Potency, µM (doses to about 57.5 µM), for the others: at the highest dose activity change, negative = inhibition, hits mostly inhibitors. 290,000 tested, 0.37% active; also: potency is read from the fitted curve at half-maximal effect; % is scaled to controls: 0 for no effect and ±100 for the full control effect
Target sequence (Q27686 whole entry, looked up): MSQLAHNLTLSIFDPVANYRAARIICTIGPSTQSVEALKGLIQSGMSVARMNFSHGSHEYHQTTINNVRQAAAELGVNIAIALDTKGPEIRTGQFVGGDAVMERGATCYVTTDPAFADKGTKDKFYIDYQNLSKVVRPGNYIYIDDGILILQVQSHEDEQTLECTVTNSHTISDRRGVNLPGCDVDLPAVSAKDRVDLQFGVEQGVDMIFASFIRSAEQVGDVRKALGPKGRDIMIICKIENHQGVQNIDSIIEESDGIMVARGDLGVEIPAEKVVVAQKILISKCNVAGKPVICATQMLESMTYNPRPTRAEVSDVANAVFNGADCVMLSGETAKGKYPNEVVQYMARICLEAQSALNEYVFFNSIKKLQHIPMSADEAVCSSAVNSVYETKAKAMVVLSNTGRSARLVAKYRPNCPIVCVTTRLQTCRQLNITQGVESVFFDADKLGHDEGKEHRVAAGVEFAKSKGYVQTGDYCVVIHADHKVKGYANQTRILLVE
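ATP generated from ADP (0.1 mM) and PEP (0.5 mM) by 0.1 nM LmPK over 1 h at room temperature (pH 7.2 imidazole buffer) was detected by coupled luciferase luminescence. Values were normalized to uninhibited and no-enzyme wells.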
Shiga toxin inh: A qHTS for Small Molecule Inhibitors of Shiga Toxin. 290,000 tested, 9.2% active. inhibition, % at 38.7 µM. Vero cells, Shiga toxin protein synthesis inhibition reporter; in the data active = inhibition mostly above about 28%, no sharp cut-off; inactive = mostly below about 43%; also: 0% is about no effect
Pf growth 96h: Primary qHTS for delayed death inhibitors of the malarial parasite plastid, 96 hour incubation. P. falciparum luciferase reporter growth, 96 h. Potency, µM (doses to about 28.7 µM), for inactives: at the highest dose activity change, negative = inhibition, actives largely listed as inhibitors. AID 504834, 2011. 320,000 tested, 6.9% active; also: potency is read from the fitted curve at half-maximal effect; % is scaled to controls: 0 for no effect and ±100 for the full control effect
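Two parasite generations (96 h, 37 C, 5% CO2) of compound exposure in infected erythrocytes (0.05% parasitemia, 2% hematocrit). Luciferase-reporter P. falciparum; decreased luminescence indicates inhibited growth, aimed at apicoplast-acting delayed death.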
CHX counter: Cycloheximide Counterscreen for Small Molecule Inhibitors of Shiga Toxin; cell reporter, cycloheximide protein synthesis inhibition counterscreen; max response, %; 300,000 tested, 12% active; in the data active = max response mostly above about 13%, no sharp cut-off; inactive = mostly below about 14%; also: read at 38.3 µM for the half of the compounds with a filed dose; 0% is about no effect
Pf growth 48h: Primary qHTS for delayed death inhibitors of the malarial parasite plastid, 48 hour incubation; P. falciparum luciferase growth in erythrocytes, 48 h; Potency, µM (top dose mostly 28.7 µM), for the others: at the top dose activity change, negative = inhibition, usual class: inhibitors; 310,000 tested, 5.9% active; also: potency is read from the fitted curve at half-maximal effect; % is scaled to controls: 0 for no effect and ±100 for the full control effect
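In quantitative HTS format, infected erythrocytes bearing luciferase-reporter parasites were treated for a single generation at 37 C. Luminescence after adding detection reagent served as the growth measure.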
* = called active by the depositor; ? = inconclusive; . = no result shown; + = active, no number; [ ] = another dose, or the depositor's remark. This is a sample that favours compounds with a hit; in the whole collection about 22% have one here. Unless noted, calls follow the shape of the dose curve; as a rule, active = well fitted inhibition curve with a large enough effect; inconclusive = small, poorly fitted or top-dose-only effect, or another doubt; inactive = no such curve, though single readings can be large or run the other way.

SMILES	LmPK inh	Shiga toxin inh	Pf growth 96h	CHX counter	Pf growth 48h
CCCCn1c(SCc2nnc(-c3ccccc3)o2)nc2c1c(=O)n(C)c(=O)n2C	0%	42	-6%	24*	?
CCOC(=O)c1[nH]nc(C(=O)c2ccc(Br)cc2)c1O	-2%	63*	15%	14	0%
O=C(Nc1ccncc1)Nc1ccc(Cl)cc1Cl	2%	21	-4%	7	1.7µM*
O=C(NCc1cccnc1)NC1CC(=O)N(c2ccc3c(c2)OCCO3)C1 (stereo not drawn)	0%	-4	?	-2	4%
O=C(O)/C=C/C(=O)Nc1ccccc1C(=O)OCC(=O)c1ccc2c(c1)OCCO2	-22%	75*	?	25*	-1%
Cc1ccc(NS(=O)(=O)c2c(C(=O)N3CCCCCC3)c(C)n(C)c2C)c(C)c1	1%	3	6%	-1	-22%
Cc1cc(C)c(S(=O)(=O)c2ccccc2C)c(OCCN(C)C)n1	2%	16	-9%	1	.
CC(C)Cc1nnc(NC(=O)CCC(=O)NC2CCCCCC2)s1	2%	16	8%	-3	4%
COc1cccc(Oc2ccc(C(F)(F)F)cc2NC(=O)c2cccc(F)c2)c1	-1%	-1	?	-2	?
Cc1cccc(-c2nnc(SCc3ccccc3)o2)c1	0%	92*	31%	28*	91%
NNC(=O)[C@@H]1C[C@@H]1c1ccccc1	1%	-6	?	-1	-2%
NC(=O)CC(NC(=O)c1ccccc1)c1ccc(NCCN2CCCCC2)c([N+](=O)[O-])c1 (stereo not drawn)	8%	-3	?	0	-23%
Cc1ccc(C(=O)Nc2ncc(C)s2)o1	13µM*	50	218%	35*	.
COCC(=O)Nc1ccc(OC)c(Cl)c1	-10%	3	44%	-2	34%
CC1=Nc2cc([N+](=O)[O-])ccc2NC(C)(C)C1	-1%	115*	39%	62*	?
COc1ccc(N2C(=O)c3ccc(C(=O)Nc4ccc(NC(C)=O)cc4)cc3C2=O)cc1	-4%	-5	-4%	-3	?
O=C1CSC(c2ccc(F)cc2)N1c1nc2ccccc2s1 (stereo not drawn)	3%	6	10µM*	-1	-5%
O=C1CCCCCN1Cc1nnc(SCc2nc3ccccc3s2)n1-c1ccccn1	-1%	92*	106%	74*	107%
COCCCN1C(=O)/C(=C\c2ccc3c(c2)OCO3)C(C(=O)OC)=C1C	3%	-4	-1%	-4	6%
O=C(Cc1ccc(Cl)cc1)Nc1ncc([N+](=O)[O-])s1	-6%	67*	2%	43*	0%
COc1cc2c(cc1OC)CN(C(=O)CN1CCN(S(=O)(=O)c3ccccc3Br)CC1)CC2	1%	69*	11%	17*	?
CC(/C=N/NC(=O)c1ccc(Br)cc1)=C\c1ccccc1	4%	35	?	13	.
CCCOc1ccc(C2c3c(oc4ccccc4c3=O)C(=O)N2CCN(CC)CC)cc1OC (stereo not drawn)	2%	38	?	7	1.5µM*
CC1CN(CC(=O)Nc2nc3ccccc3s2)CC(C)O1 (stereo not drawn)	0%	57	?	12*	-5%
CCS(=O)(=O)N1Cc2ccccc2CC1C(=O)Nc1ccc(OC)c(OC)c1 (stereo not drawn)	3%	-9	-7%	-3	-14%
SMILES	LmPK inh	Shiga toxin inh	Pf growth 96h	CHX counter	Pf growth 48h
CCCCCC(=O)Nc1sc(C)c(C)c1C#N	1%	+	49%	42*	39%
Cc1ccccc1CCN1CCCC(CN(C)C(=O)C(=O)c2ccco2)C1 (stereo not drawn)	-3%	37	10%	18*	29%
CC(Oc1ccc2c(-c3ccccc3)cc(=O)oc2c1)C(=O)N1CCC[C@@H]1C(N)=O (stereo partly drawn)	0%	65	-5%	2	38%
CCN(CC)S(=O)(=O)c1cc(C(=O)Nc2ccccc2[N+](=O)[O-])ccc1Cl	3%	41*	55%	27*	26%
COc1ccc(N(CC(=O)Nc2ccc(C)cn2)S(=O)(=O)c2c(C)noc2C)cc1	-3%	6	-1%	0	1%
O=C(C1=C[C@H](c2ccc3c(c2)OCO3)C[C@H](OCCCCO)O1)N1CCN(Cc2ccccc2)CC1	10%	-5	13µM*	-1	?
Cc1ccccc1N1CCN(C2CCCN(C(=O)CCn3cnnn3)C2)CC1 (stereo not drawn)	-1%	-9	33%	4	9%
CC(=O)c1sc(NC(=O)C2COc3ccccc3O2)nc1C (stereo not drawn)	-26%	36	74%	21*	143%
O=C(Nc1ccccc1Cl)c1sccc1-c1ccccc1	-1%	3	?	-6	?
O=C(/C=C/c1ccco1)Nc1ccc(N2CCCC2)cc1	-17%	66*	3%	68*	2%
Cc1cc(C)cc(NC(=O)COC(=O)Cn2cnc3c2c(=O)n(C)c(=O)n3C)c1	.	.	-1%	.	-6%
O=C(NCc1ccc2c(c1)OCO2)c1ccc(COc2cc(Cl)ccc2Cl)o1	1%	-9	6.6µM*	-1	.
CCOC(=O)c1cc(S(=O)(=O)N2CCN(C3CCCCC3)CC2)cn1C	-3%	-13	82%	1	-3%
CCOc1ccc(C(=O)OCC(=O)Nc2ccc3c(c2)OCCO3)cc1OC	.	.	-15%	.	10%
CC(C)(C)C(=O)NC(=S)NNC(=O)c1sc2ccccc2c1Cl	-2%	26	316%	48*	?
COc1ccc(C(=O)COc2ccccc2C#N)cc1	3%	60*	51%	28*	80%
CCOC(=O)C1CCN(C(=O)c2ccc3c(c2)C(=O)N(c2ccccc2C)C3=O)CC1	.	.	14%	.	?
Cc1csc(NC(=O)c2ccco2)n1	1%	-4	-10%	-3	11%
Cn1c(=O)c2c(nc(SCC(=O)O)n2Cc2cc3c(cc2Cl)OCO3)n(C)c1=O	-8%	-21	-22%	7	7%
CCOc1ccc(OCc2ccc(C(=O)NCc3cccnc3)o2)cc1	-3%	-4	?	14	0%
CCC(CC)C(=O)N1N=C(c2ccc(NS(C)(=O)=O)cc2)CC1c1ccc(C)cc1 (stereo not drawn)	11%	10	5.2µM*	7	?
COc1cccc(C(Nc2ccccn2)c2c(NC(=O)c3ccco3)sc(C)c2C)c1 (stereo not drawn)	5%	6	?	1	8.3µM*
CCOc1ccc(-c2cc(C)n3nc(C(N)=O)cc3n2)cc1	19%	-24	?	-6	.
